The text below walks through data of PubChem BioAssay.

Experiment [1] is described as follows: antimalarial activity against Dd2 strain (AID 2302;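 active means growth inhibition above 50% at the single 2 µM test dose, taken to imply half-maximal potency below 2 µM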;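 further: 0% = DMSO untreated growth and 100% = chloroquine plus artemisinin killed control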). The note with it: P. falciparum Dd2 in RBCs, LDH growth readout, 72 h; at 2 µM; active compounds read high.
The nature of experiment [2]: HepG2 cytotoxicity, primary screen, cytotoxicity control for P. falciparum antimalarial project, cell-based, ATP luminescence (AID 2303;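 active means inhibition above 50%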;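 further: 0% = DMSO wells and 100% = digitonin-killed cells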). The note with it: HepG2 viability, 24-48 h, at 10 µM, active compounds read high.
In experiment [3] the target is L-lactate dehydrogenase (Plasmodium falciparum (isolate CDC / Honduras)) (UniProt Q27743). Description: PfLDH activity inhibition – cell lysate, 3D7 strain, counter-screen for P. falciparum growth inhibition project (AID 2304).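 Further: 0% = vehicle and 100% = reference inhibitor.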 The note with it: P. falciparum 3D7 crude extract, LDH APAD/NBT absorbance; at 2 µM; active compounds read high.
Chain of L-lactate dehydrogenase (Plasmodium falciparum (isolate CDC / Honduras)) (Q27743 whole entry, looked up): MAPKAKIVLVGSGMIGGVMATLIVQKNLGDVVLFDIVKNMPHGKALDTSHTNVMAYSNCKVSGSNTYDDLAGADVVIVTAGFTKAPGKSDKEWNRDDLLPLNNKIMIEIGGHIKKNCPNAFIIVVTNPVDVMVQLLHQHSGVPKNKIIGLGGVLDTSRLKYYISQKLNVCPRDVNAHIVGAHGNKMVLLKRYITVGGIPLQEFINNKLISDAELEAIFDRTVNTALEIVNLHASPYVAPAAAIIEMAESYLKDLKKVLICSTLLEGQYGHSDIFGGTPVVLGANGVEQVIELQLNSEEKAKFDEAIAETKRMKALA
Experiment [4] in a line: inhibition of 3D7 malaria parasite growth – strain 3D7 (AID 2306).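 Further: 0% = DMSO wells and 100% = chloroquine plus artemisinin control wells.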 The note with it: P. falciparum 3D7 erythrocytic growth, LDH absorbance, 72 h; at 2 µM; active compounds read high.
Experiment [5] addresses Calcium-dependent protein kinase 1 (Plasmodium falciparum (isolate 3D7)) (UniProt P62344). The experiment can be described thus: PfCDPK1 kinase inhibitors, biochemical, TCAMS library (AID 1159585; cut-off not given, nearly all actives have IC50 up to about 0.98 µM;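 further: inhibitors leave more ATP so luminescence rises with inhibition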). The note with it: recombinant PfCDPK1, Kinase-Glo ATP depletion luminescence. (In Kinase-Glo more light means more ATP remaining.)
Experiment [6] deals with Plasmodium falciparum protein kinase 6 (PK6, PF3D7_1337100) (UniProt Q8IDW1). Description: PfPK6 kinase inhibitors, biochemical, TCAMS library (AID 1159586). The settings on record: recombinant PfPK6, Kinase-Glo ATP depletion luminescence.
Chain of Plasmodium falciparum protein kinase 6 (PK6, PF3D7_1337100) (Q8IDW1 1-305): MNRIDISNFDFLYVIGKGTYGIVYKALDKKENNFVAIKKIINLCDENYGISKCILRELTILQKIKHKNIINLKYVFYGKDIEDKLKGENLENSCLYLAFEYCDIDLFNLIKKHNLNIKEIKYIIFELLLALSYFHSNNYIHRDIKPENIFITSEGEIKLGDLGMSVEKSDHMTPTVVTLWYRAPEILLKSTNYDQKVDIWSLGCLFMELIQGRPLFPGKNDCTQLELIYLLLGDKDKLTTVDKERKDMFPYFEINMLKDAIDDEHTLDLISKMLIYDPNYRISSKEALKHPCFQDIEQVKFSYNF
The target in experiment [7] is Protein kinase 7 (PK7), Plasmodium falciparum 3D7 (PF3D7_0213400) (UniProt Q7YTF7). The experiment can be described thus: inhibition of Plasmodium PK7 catalytic activity – biochemical, TCAMS antimalarial set, Kinase-Glo luminescence (AID 1159587). The note with it: recombinant PfPK7, Kinase-Glo ATP depletion luminescence.
Chain of Protein kinase 7 (PK7), Plasmodium falciparum 3D7 (PF3D7_0213400) (Q7YTF7 1-343): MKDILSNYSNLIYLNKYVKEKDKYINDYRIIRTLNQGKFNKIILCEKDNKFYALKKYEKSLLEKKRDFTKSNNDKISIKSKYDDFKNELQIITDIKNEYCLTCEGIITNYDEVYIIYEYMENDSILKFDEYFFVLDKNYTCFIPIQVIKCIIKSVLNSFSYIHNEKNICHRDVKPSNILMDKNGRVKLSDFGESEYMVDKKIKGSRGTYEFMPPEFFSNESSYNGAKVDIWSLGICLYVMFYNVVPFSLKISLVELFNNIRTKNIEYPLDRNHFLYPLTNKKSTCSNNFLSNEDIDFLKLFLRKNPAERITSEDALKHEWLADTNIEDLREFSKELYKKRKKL
Experiment [8] addresses Calcium-dependent protein kinase 4 (Plasmodium falciparum (isolate 3D7)) (UniProt Q8IBS5). Description: PfCDPK4 kinase inhibitors, biochemical, TCAMS library (AID 1159588; cut-off not given, nearly all actives have IC50 up to about 0.91 µM). The note with it: recombinant PfCDPK4, Kinase-Glo ATP depletion luminescence.

A number with no mark means an inactive call. For some of these results: Potency and affinity values are given separately. Active and inactive are the calls of the source. Unless noted, how the calls were made is not given here.

Chain of Calcium-dependent protein kinase 1 (Plasmodium falciparum (isolate 3D7)) (P62344 whole entry, looked up): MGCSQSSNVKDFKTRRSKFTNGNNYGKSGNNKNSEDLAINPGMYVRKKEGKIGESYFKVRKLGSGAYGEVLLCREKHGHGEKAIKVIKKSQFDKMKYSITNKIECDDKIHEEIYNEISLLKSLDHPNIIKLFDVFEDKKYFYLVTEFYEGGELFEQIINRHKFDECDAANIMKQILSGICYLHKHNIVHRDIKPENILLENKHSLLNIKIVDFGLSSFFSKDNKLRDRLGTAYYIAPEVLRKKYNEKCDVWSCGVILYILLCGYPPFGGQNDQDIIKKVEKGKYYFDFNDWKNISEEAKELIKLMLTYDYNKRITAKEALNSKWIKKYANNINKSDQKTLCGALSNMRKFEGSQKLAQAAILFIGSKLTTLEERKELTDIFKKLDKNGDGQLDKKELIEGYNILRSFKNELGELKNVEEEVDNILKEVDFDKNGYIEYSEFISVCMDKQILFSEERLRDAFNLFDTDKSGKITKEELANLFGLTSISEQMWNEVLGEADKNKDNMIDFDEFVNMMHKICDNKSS
Chain of Calcium-dependent protein kinase 4 (Plasmodium falciparum (isolate 3D7)) (Q8IBS5 whole entry, looked up): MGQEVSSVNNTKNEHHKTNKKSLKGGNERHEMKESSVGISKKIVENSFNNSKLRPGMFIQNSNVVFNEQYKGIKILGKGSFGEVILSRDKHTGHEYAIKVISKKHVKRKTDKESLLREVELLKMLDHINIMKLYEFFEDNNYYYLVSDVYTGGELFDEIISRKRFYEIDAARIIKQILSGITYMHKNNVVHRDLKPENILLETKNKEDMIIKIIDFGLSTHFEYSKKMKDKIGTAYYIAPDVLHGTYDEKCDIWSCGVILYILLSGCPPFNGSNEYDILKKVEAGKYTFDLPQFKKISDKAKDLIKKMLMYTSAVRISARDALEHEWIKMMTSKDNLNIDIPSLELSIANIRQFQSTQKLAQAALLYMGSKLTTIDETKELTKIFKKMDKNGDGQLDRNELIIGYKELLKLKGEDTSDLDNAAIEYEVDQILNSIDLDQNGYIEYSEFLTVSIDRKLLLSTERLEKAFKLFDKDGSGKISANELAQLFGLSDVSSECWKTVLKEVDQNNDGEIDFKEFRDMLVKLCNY

Consider `Cc1cc(NC(=O)Nc2cccc(N(C)C)c2)c2ccccc2n1`, for which the growth inhibition in experiment [1] was 95% (active); in experiment [4] it was 97% (active). The results for the inhibition in experiment [2] and in experiment [3] were 0% and 4%, respectively. The outcome in experiment [5], in experiment [6], in experiment [7] and in experiment [8] was inactive.

On to `N#Cc1c(N)n(CCc2ccc(F)cc2)c2nc3ccccc3nc12`, for which the growth inhibition in experiment [1] is 36%; in experiment [4], 92% (active). The inhibition was 8% in experiment [2] and -1% in experiment [3]. The outcome in experiment [5], in experiment [6], in experiment [7] and in experiment [8] was inactive.

In the case of `O=C(Nc1ccc(Cl)cc1)NC1CCN(CCCCCNC(=O)[C@@H]2C[C@H]2c2ccc(Cl)c(Cl)c2)CC1`, the values for the growth inhibition in experiment [1] and in experiment [4] were 18% and 102% (active), respectively. Further, the inhibition in experiment [2] was 51% (active); in experiment [3], 4%. The outcome in experiment [5], in experiment [6], in experiment [7] and in experiment [8] was inactive.

With `CC(=O)c1cccc2cc(C(=O)NC3CCC(CCN4CCc5ccc(C#N)cc5C4)CC3)[nH]c12` (stereo not given), the results for the growth inhibition in experiment [1] and in experiment [4] were 17% and 100% (active), respectively. Besides, the inhibition is 12% in experiment [2] and -4% in experiment [3]. For the same compound, the outcome in experiment [5], in experiment [6], in experiment [7] and in experiment [8] was inactive.

Regarding `O=C(Nc1ccccc1F)NC1CCN(c2ccnc(Nc3ccc(F)cc3)n2)CC1`, the growth inhibition in experiment [1] is 63% (active); in experiment [4] it was 99% (active). For the same compound, the inhibition in experiment [2] is 13%; in experiment [3], -4%. Moreover, the result in experiment [5], in experiment [6], in experiment [7] and in experiment [8] was inactive.

With `CCN(CC)CCCN(C(=O)Nc1c(Cl)cncc1Cl)c1nc(-c2ccc(F)cc2)cs1`, the growth inhibition in experiment [1] was 93% (active); in experiment [4], 101% (active). The inhibition is 37% in experiment [2] and -5% in experiment [3]. Moreover, the result in experiment [5], in experiment [6], in experiment [7] and in experiment [8] was inactive.

With `NC(=O)c1cc(-c2ccccc2)cc2c(C3CCC(NCc4ccccc4)C3)c[nH]c12` (stereo not given), the growth inhibition was 30% in experiment [1] and 95% (active) in experiment [4]. For the same compound, the figures for the inhibition in experiment [2] and in experiment [3] were 99% (active) and -7%, respectively. The outcome in experiment [5], in experiment [6], in experiment [7] and in experiment [8] was inactive.

`CC(=O)Nc1ncc(C(=O)Nc2ccc(-c3cccc(-c4nc5ccc(C(F)(F)F)cc5[nH]4)c3)cc2)s1`: the growth inhibition was 92% (active) in experiment [1] and 101% (active) in experiment [4]. In addition, the inhibition in experiment [2] was 79% (active); in experiment [3], 3%. The outcome in experiment [5], in experiment [6], in experiment [7] and in experiment [8] was inactive.

As for `O=C(NCCCCN1CCC(C(c2ccccc2)c2ccccc2)CC1)c1ccc(NC(=O)c2ccc(Cl)cc2)cc1`, the results for the growth inhibition in experiment [1] and in experiment [4] were 47% and 100% (active), respectively. Further, the inhibition in experiment [2] is 12%; in experiment [3], -2%. For the same compound, the outcome in experiment [5], in experiment [6], in experiment [7] and in experiment [8] was inactive.

Take `CC(C)CCN1CCCN(Cc2cccc(NC(=O)c3ccc(-c4ccccc4)cc3)c2)CC1`: the growth inhibition is 21% in experiment [1] and 92% (active) in experiment [4]. For the same compound, the inhibition was 27% in experiment [2] and 7% in experiment [3]. Also, the result in experiment [5], in experiment [6], in experiment [7] and in experiment [8] was inactive.

For the compound `OC1CCCN(Cc2ccc(-c3cccc(-c4nc5ccccc5[nH]4)c3)cc2)C1` (stereo not given), the growth inhibition in experiment [1] was -3%; in experiment [4], 86% (active). In addition, the results for the inhibition in experiment [2] and in experiment [3] were 14% and 2%, respectively. Also, the result in experiment [5], in experiment [6], in experiment [7] and in experiment [8] was inactive.

On to `O=S(=O)(NC1CCN(c2ccnc3cc(Cl)ccc23)C1)c1cccs1` (stereo not given), for which the growth inhibition in experiment [1] is 76% (active); in experiment [4], 102% (active). Moreover, the inhibition in experiment [2] was 6%; in experiment [3] it was -4%. In addition, the outcome in experiment [5], in experiment [6], in experiment [7] and in experiment [8] was inactive.

As for `c1ccc2c(CNc3ccnc(NCc4cccc5ccccc45)n3)cccc2c1`, the growth inhibition was 71% (active) in experiment [1] and 99% (active) in experiment [4]. For the same compound, the inhibition in experiment [2] was 51% (active); in experiment [3], 3%. Moreover, the outcome in experiment [5], in experiment [6], in experiment [7] and in experiment [8] was inactive.

For the compound `Cc1nnsc1C(=O)Nc1ccc(-c2ccc(-c3nc4c(C)cccc4[nH]3)s2)cc1`, the growth inhibition in experiment [1] is 61% (active); in experiment [4] it was 100% (active). In addition, the inhibition in experiment [2] was 63% (active); in experiment [3], 2%. Besides, the outcome in experiment [5], in experiment [6], in experiment [7] and in experiment [8] was inactive.

For the compound `Cc1cccc(Nc2nccc(NCC(O)c3cccc(C(F)(F)F)c3)n2)c1` (stereo not given), the growth inhibition in experiment [1] is 94% (active); in experiment [4], 100% (active). In addition, the inhibition is 25% in experiment [2] and -2% in experiment [3]. Further, the result in experiment [5], in experiment [6], in experiment [7] and in experiment [8] was inactive.

For `CN1CCC(Oc2ccc(CN3CC[C@H](NC(=O)c4ccc(Cl)c(Cl)c4)C3)cc2Cl)C1` (stereo not given in full), the values for the growth inhibition in experiment [1] and in experiment [4] were 78% (active) and 101% (active), respectively. Besides, the results for the inhibition in experiment [2] and in experiment [3] were 68% (active) and 0%, respectively. In addition, the outcome in experiment [5], in experiment [6], in experiment [7] and in experiment [8] was inactive.

As to `CCC1(C)N=C(N)N=C(N)N1c1ccc(Cl)cc1` (stereo not given), the growth inhibition was -1% in experiment [1] and 95% (active) in experiment [4]. Moreover, the inhibition in experiment [2] is 7%; in experiment [3] it was -3%. Moreover, the result in experiment [5], in experiment [6], in experiment [7] and in experiment [8] was inactive.

On to `COc1ccc2c(c1)[nH]c1c(/C=C/c3ccc([N+](=O)[O-])cc3)nccc12`, for which the growth inhibition in experiment [1] was 63% (active); in experiment [4], 100% (active). In addition, the inhibition is 4% in experiment [2] and 3% in experiment [3]. Besides, the result in experiment [5], in experiment [6], in experiment [7] and in experiment [8] was inactive.

For `Cc1cc(O)c(CN(C)Cc2ccc3c(c2)OCCO3)cc1C(C)C`, the growth inhibition in experiment [1] was 47%; in experiment [4], 98% (active). Also, the values for the inhibition in experiment [2] and in experiment [3] were 10% and -3%, respectively. The result in experiment [5], in experiment [6], in experiment [7] and in experiment [8] was inactive.

In the case of `COc1cccc(C(O)CNc2ccnc(Nc3ccc(Cl)cc3)n2)c1` (stereo not given), the growth inhibition in experiment [1] is 46%; in experiment [4], 99% (active). Also, the inhibition in experiment [2] was 31%; in experiment [3] it was -7%. Moreover, the result in experiment [5], in experiment [6], in experiment [7] and in experiment [8] was inactive.

In general, inhibition refers to the drop in the measured response relative to a control, in per cent.
